Measured values: PubChem BioAssay AID720597 (Broad Institute, 2013)
Measured potencies and affinities stand elsewhere. Active and inactive are the calls of the source.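 The calls were made as follows: active = fitted half-maximal dose no more than twice the top valid tested dose, for compounds that lower signal; inconclusive = fit invalid, or curve flat with activity between -70 and -30; inactive = potency past limit, curve flat within ±30, or signal increasing.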

The molecules below were run against NAD-dependent protein deacylase sirtuin-5, mitochondrial (Homo sapiens) (UniProt Q9NXA8) (assay: blockers of sirtuin-5 peptide desuccinylation – biochemical, fluorescence imaging, cherry-pick, set 6, dose response (AID 720597;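 also: lower AMC signal can also come from blocking the trypsin step; 0% = median of neutral control wells and -100% = median of positive control wells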)). Details: Purified SirT5, succinyl-peptide-AMC/trypsin fluorescence; series mostly up to 15 µM; activity change, negative = inhibition: at the top concentration.
Sequence of NAD-dependent protein deacylase sirtuin-5, mitochondrial (Homo sapiens) (Q9NXA8 whole entry, looked up): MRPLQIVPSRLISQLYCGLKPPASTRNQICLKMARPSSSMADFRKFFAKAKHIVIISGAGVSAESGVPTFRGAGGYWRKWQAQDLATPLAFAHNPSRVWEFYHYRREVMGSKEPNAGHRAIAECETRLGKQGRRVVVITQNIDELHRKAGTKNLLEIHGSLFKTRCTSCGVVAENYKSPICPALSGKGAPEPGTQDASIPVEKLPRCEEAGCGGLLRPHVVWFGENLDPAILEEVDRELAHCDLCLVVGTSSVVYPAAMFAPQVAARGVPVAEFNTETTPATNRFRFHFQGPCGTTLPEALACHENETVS

Activity change, negative = inhibition, inactive:
COc1cccc(S(=O)(=O)N(C)C[C@@H]2Oc3cc(C4=CCCCC4)ccc3S(=O)(=O)N([C@@H](C)CO)C[C@@H]2C)c1 -2.52%
CNC[C@@H]1Oc2ccc(NC(=O)Nc3ccc(F)cc3)cc2CC(=O)N([C@H](C)CO)C[C@@H]1C 9.57%
C[C@@H]1CCCCO[C@@H](CN(C)CC2CCCCC2)[C@H](C)CN([C@H](C)CO)C(=O)c2cc(NC(=O)CCCCCC(=O)Nc3ccccc3N)ccc2O1 -23.9% [at 16 µM]
Cc1ccc(S(=O)(=O)Nc2ccc3c(c2)C(=O)N([C@@H](C)CO)C[C@H](C)[C@@H](CN(C)S(=O)(=O)c2ccc(F)cc2)OCCCC[C@@H](C)O3)cc1 -1.33%
CN(C)C(=O)c1cccc(-c2ccc([C@@H]3[C@@H](CO)N4CCCCN(S(C)(=O)=O)C[C@@H]34)cc2)c1 19.7%
COCCOC(=O)N1C(=O)[C@@]2(c3cc(C#CCCO)ccc31)[C@H](c1ccccc1OCCO)N1[C@H](c3ccccc3)[C@H](c3ccccc3)OC(=O)[C@H]1[C@@H]2C(=O)N1CCN(c2ncccn2)CC1 -16.8%
C[C@@H]1CN([C@H](C)CO)C(=O)Cc2cc(NC(=O)Nc3ccc(F)cc3)ccc2O[C@@H]1CN(C)C 1.73%
CNC[C@@H]1Oc2ccc(NC(=O)Nc3ccc(F)cc3)cc2CC(=O)N([C@H](C)CO)C[C@H]1C 3.83%
C[C@H]1CCCCO[C@@H](CN(C)C(=O)Nc2ccc(C(F)(F)F)cc2)[C@@H](C)CN([C@@H](C)CO)C(=O)c2cc(NS(=O)(=O)c3ccc(Cl)cc3)ccc2O1 18%
COc1cccc(CNC(=O)C[C@H]2CC[C@@H]3[C@@H](COc4ccc(NC(=O)c5cccs5)cc4C(=O)N3C)O2)c1 5.59%
